Consider nine compounds from ChEMBL document CHEMBL1961873, “Compounds: GSK PKIS; Assays: Nanosyn kinase panel” (2012).

In experiment [1] the target is Serine/threonine-protein kinase 26 (Homo sapiens) (UniProt Q9P289). The settings on record: at 1 µM.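 Also: mean inhibition of MST4 kinase activity, reported from the GSK PKIS inhibitor-set screening panel.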
Experiment [2] deals with Serine/threonine-protein kinase PAK 1 (Homo sapiens) (UniProt Q13153). The settings on record: at 0.1 µM.
Experiment [3] has the same target. The settings on record: at 1 µM.
Experiment [4] deals with Serine/threonine-protein kinase PAK 2 (Homo sapiens) (UniProt Q13177). The settings on record: at 0.1 µM.
Serine/threonine-protein kinase PAK 2 (Homo sapiens), sequence (Q13177 whole entry): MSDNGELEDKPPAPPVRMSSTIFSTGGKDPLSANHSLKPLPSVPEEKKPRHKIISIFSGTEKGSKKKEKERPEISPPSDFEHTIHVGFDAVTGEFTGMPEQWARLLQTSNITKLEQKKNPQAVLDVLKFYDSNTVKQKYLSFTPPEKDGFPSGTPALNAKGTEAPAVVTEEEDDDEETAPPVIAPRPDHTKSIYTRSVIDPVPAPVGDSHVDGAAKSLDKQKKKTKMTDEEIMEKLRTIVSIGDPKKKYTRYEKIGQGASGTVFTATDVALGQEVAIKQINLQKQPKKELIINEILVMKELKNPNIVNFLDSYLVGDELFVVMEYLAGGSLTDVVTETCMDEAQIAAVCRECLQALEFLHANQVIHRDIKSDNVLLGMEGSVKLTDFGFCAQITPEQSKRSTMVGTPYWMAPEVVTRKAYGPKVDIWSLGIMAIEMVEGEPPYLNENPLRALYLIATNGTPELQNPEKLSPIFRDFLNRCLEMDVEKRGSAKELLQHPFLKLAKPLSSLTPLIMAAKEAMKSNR
For experiment [5] the target is unchanged. The settings on record: at 1 µM.
Experiment [6] addresses Serine/threonine-protein kinase PAK 3 (Homo sapiens) (UniProt O75914). The settings on record: at 0.1 µM.
Experiment [7] shares this target. The settings on record: at 1 µM.
Experiment [8] addresses Serine/threonine-protein kinase PAK 5 (Homo sapiens) (UniProt Q9P286). The settings on record: at 0.1 µM.
Experiment [9] has the same target. The settings on record: at 1 µM.
Experiment [10] deals with Serine/threonine-protein kinase PAK 6 (Homo sapiens) (UniProt Q9NQU5). The settings on record: at 0.1 µM.
Serine/threonine-protein kinase PAK 6 (Homo sapiens), sequence (Q9NQU5 whole entry, looked up): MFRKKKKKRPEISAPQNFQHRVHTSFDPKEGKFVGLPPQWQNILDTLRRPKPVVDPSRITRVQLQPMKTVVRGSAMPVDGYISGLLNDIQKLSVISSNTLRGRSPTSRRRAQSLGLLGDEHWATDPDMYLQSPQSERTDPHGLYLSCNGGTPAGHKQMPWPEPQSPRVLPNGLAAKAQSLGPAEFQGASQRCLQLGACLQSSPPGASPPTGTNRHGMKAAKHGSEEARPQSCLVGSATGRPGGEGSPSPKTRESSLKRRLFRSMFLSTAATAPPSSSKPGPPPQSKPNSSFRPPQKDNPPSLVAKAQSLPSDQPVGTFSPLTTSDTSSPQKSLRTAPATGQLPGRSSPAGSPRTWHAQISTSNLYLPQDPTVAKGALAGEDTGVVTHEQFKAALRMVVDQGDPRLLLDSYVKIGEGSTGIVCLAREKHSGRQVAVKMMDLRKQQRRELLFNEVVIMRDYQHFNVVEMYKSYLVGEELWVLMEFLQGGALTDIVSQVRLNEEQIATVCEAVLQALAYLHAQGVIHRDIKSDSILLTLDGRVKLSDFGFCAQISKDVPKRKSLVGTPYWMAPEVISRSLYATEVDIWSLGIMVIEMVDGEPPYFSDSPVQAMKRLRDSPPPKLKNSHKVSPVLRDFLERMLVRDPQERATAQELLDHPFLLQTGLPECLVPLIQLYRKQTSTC
Experiment [11] shares this target. The settings on record: at 1 µM.
In experiment [12] the test system is Tyrosine-protein kinase ABL1 (Homo sapiens), P00519 [E255K]. The settings on record: at 0.1 µM.
The test system is the same in experiment [13]. The settings on record: at 1 µM.
Experiment [14] has as its system Tyrosine-protein kinase ABL1 (Homo sapiens), P00519 [H396P]. The settings on record: at 0.1 µM.
The test system is the same in experiment [15]. The settings on record: at 1 µM.
Experiment [16] has as its system Tyrosine-protein kinase ABL1 (Homo sapiens), P00519 [M351T]. The settings on record: at 0.1 µM.
For experiment [17] the test system is unchanged. The settings on record: at 1 µM.
The subject of experiment [18] is Tyrosine-protein kinase ABL1 (Homo sapiens), P00519 [Q252H]. The settings on record: at 0.1 µM.
Experiment [19] shares this test system. The settings on record: at 1 µM.
Experiment [20] concerns Tyrosine-protein kinase ABL1 (Homo sapiens), P00519 [T315I]. The settings on record: at 0.1 µM.

Serine/threonine-protein kinase PAK 3 (Homo sapiens), sequence (O75914 whole entry, looked up): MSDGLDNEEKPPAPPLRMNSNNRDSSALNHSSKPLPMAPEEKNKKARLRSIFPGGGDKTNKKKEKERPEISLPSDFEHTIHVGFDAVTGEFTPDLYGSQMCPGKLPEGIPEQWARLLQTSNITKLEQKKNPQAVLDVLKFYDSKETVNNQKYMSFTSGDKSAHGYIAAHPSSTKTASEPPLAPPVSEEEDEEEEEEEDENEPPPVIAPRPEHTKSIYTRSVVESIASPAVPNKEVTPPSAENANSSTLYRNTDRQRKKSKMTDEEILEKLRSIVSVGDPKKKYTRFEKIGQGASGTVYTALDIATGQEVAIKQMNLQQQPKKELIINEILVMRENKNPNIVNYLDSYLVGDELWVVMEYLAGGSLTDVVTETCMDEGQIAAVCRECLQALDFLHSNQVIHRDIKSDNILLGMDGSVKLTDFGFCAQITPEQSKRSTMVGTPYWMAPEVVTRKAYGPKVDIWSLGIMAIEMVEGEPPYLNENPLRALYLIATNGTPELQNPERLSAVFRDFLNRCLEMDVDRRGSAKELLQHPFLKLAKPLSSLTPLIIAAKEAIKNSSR
Serine/threonine-protein kinase PAK 1 (Homo sapiens), sequence (Q13153 whole entry): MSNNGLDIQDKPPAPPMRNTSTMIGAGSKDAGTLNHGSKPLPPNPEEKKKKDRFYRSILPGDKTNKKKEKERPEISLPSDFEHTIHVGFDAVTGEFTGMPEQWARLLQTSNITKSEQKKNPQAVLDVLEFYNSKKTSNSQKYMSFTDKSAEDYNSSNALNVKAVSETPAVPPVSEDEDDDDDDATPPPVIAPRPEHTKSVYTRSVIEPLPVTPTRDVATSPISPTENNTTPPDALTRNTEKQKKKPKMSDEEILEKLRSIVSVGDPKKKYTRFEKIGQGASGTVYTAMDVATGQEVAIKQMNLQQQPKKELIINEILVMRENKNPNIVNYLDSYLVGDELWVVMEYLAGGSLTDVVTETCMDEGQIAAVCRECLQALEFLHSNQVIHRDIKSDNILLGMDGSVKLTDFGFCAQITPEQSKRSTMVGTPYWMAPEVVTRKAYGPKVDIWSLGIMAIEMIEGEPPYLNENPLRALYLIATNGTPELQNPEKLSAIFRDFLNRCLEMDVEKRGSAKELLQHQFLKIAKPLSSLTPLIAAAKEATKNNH
Serine/threonine-protein kinase PAK 5 (Homo sapiens), sequence (Q9P286 whole entry, looked up): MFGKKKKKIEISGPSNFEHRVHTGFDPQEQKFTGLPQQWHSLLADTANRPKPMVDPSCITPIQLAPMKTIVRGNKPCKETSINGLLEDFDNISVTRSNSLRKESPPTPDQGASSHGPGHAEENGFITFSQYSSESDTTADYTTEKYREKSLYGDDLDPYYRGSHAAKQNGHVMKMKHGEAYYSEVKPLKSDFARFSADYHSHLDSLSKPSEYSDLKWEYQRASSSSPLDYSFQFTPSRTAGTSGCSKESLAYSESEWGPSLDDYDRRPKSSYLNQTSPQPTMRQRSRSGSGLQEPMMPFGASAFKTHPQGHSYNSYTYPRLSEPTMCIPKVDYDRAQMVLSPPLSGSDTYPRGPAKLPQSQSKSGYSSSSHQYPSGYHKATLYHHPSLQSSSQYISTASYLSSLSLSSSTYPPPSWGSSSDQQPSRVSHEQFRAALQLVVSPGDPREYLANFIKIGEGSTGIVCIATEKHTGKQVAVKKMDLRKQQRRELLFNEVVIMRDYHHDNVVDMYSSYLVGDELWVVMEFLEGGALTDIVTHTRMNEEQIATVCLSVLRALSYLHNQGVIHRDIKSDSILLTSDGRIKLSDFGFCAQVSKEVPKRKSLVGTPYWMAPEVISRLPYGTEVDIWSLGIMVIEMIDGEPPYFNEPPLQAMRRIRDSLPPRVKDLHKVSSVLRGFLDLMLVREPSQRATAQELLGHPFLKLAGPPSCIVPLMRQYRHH
Serine/threonine-protein kinase 26 (Homo sapiens), sequence (Q9P289 2-416 limits assumed): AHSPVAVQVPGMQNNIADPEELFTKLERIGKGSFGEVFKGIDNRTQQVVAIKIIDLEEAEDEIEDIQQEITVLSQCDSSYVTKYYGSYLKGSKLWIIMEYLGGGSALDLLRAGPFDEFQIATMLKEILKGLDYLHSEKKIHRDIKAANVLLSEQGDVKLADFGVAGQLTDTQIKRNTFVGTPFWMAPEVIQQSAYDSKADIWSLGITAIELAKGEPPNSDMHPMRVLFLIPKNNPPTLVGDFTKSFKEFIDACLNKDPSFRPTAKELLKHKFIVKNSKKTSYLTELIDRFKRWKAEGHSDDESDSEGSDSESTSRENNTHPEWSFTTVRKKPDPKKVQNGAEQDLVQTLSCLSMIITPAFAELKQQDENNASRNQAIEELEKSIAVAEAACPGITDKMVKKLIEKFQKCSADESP

The inhibition is the drop in the measured response relative to a control, in per cent. Turning to `CC(=O)Nc1cccc(C#Cc2cncnc2Nc2ccc(OCc3cccc(F)c3)c(Cl)c2)c1`, the inhibition in experiment [1] is -0.92%; in experiment [2], 3.48%; in experiment [3] it was 6.05%; in [4], 2.19%; in [5], 1.41%; in experiment [6], 2.92%. Besides, the inhibition was 3.79% in experiment [7]; -5.54% in [8]; 1.62% in [9]; 2.97% in experiment [10]; -5.42% in [11]; -0.36% in [12]. Also, the inhibition in experiment [13] is 1.79%; in experiment [14], 2.77%; in experiment [15] it was 1.25%; in experiment [16] it was 1.83%; in [17], 2.92%; in [18], 2.53%. Further, the inhibition in experiment [19] is 2.16%; in [20], 1.92%.

On to `CCn1c(-c2nonc2N)nc2ccccc21`, for which the inhibition was -1.31% in [1]; 5% in experiment [2]; 6.81% in experiment [3]; 3.34% in experiment [4]; 2.08% in experiment [5]; 1.86% in experiment [6]. The inhibition in experiment [7] was 4.13%; in experiment [8] it was 5.02%; in experiment [9] it was 8.78%; in [10], 0.13%; in experiment [11], -4.14%; in experiment [12], 3.43%. Besides, the inhibition is 2.16% in [13]; 3.5% in experiment [14]; 0.21% in experiment [15]; 2.29% in experiment [16]; -3.04% in [17]; 4.29% in experiment [18]. The inhibition in experiment [19] amounted to 0.56%; in experiment [20] it was 2.3%.

As for `Cc1cccc2c1NC(=O)/C2=N\Nc1ccc(S(N)(=O)=O)cc1`, the inhibition in experiment [1] was -4.46%; in experiment [2] it was 7.85%; in experiment [3] it was 5.96%; in experiment [4], 2.44%; in [5], 1.43%; in [6], 3.43%. Further, the inhibition stood at 3.88% in [7]; 11.2% in experiment [8]; 2.81% in experiment [9]; 3.7% in [10]; 7.35% in experiment [11]; 1.51% in [12]. In addition, the inhibition in experiment [13] worked out at 6.03%; in [14], 6.45%; in experiment [15], 7.83%; in [16], 0.61%; in [17] it was 7.81%; in experiment [18] it was 2.71%. The inhibition in experiment [19] came out at 7.61%; in [20], 2.54%.

As for `Fc1ccc(-c2cc(-c3c[nH]nc3-c3ccccn3)ccn2)cc1`, the inhibition in experiment [1] is 1.02%; in [2] it was 6.01%; in experiment [3], 5.42%; in experiment [4], 1.23%; in experiment [5], 1.38%; in [6] it was 4.08%. The inhibition in experiment [7] was 5.11%; in [8], 6.2%; in experiment [9], 2.37%; in [10], -1.74%; in [11], -4.06%; in [12], 3.42%. Also, the inhibition was 14.4% in [13]; 7.22% in [14]; 29.8% in [15]; 4.15% in experiment [16]; 28.3% in experiment [17]; 5.44% in experiment [18]. The inhibition in experiment [19] is 16%; in [20] it was 3.13%.

In the case of `CCCN(CCS(C)(=O)=O)Cc1ccc(-c2ccc3ncnc(Nc4ccc(OCc5cccc(F)c5)c(Cl)c4)c3c2)o1`, the inhibition in [1] worked out at 2.97%; in [2], 5.02%; in [3] it was 3.91%; in [4] it was 0.72%; in [5] it was 0.92%; in experiment [6] it was 1.58%. The inhibition in experiment [7] was 2.05%; in [8], 3.25%; in experiment [9], 9.68%; in [10] it was -9.75%; in experiment [11], 0.49%; in [12] it was 2.99%. Also, the inhibition in experiment [13] is 2.9%; in [14], 3.87%; in experiment [15] it was 1.99%; in [16], 3.22%; in experiment [17], 3.73%; in experiment [18] it was 3.51%. Moreover, the inhibition in experiment [19] stood at 3.02%; in experiment [20], 1.81%.

For `CS(=O)(=O)CCNCc1ccc(-c2ccc3ncnc(Nc4ccc(OCc5ccccc5)c(C(F)(F)F)c4)c3c2)o1`, the inhibition in experiment [1] is -2.67%; in experiment [2], 4.26%; in experiment [3], 8.46%; in [4], 1.24%; in experiment [5], 1.28%; in [6] it was 4.99%. Also, the inhibition in experiment [7] is 4.14%; in [8], 1.91%; in experiment [9] it was 3.73%; in experiment [10], -5.25%; in experiment [11] it was -6.97%; in experiment [12], 3.5%. The inhibition in [13] was found to be 2.71%; in experiment [14], 4.04%; in [15], 4.48%; in experiment [16], 0.91%; in experiment [17], 0.91%; in experiment [18] it was 2.84%. Besides, the figures for the inhibition in experiment [19] and in experiment [20] were 2.08% and 2.59%, respectively.

With `COc1cc2ncn(-c3cc(OCc4ccccc4C(F)(F)F)c(C(=O)N(C)C)s3)c2cc1OC`, the inhibition is 3.36% in experiment [1]; -0.17% in [2]; -2.04% in experiment [3]; -1.09% in experiment [4]; -0.86% in experiment [5]; -0.48% in [6]. Further, the inhibition is -0.61% in experiment [7]; -6.21% in experiment [8]; 0.3% in [9]; -7.29% in experiment [10]; -4.14% in experiment [11]; 1.36% in [12]. Besides, the inhibition came to 9.93% in [13]; 2.27% in experiment [14]; 16.3% in [15]; 1.09% in experiment [16]; 14.9% in experiment [17]; 2.35% in experiment [18]. In addition, the inhibition was 13.2% in experiment [19] and -0.89% in [20].

Regarding `CN1CCC(n2cnc(-c3ccc(F)cc3)c2-c2ccnc(Nc3ccccc3)n2)CC1`, the inhibition in experiment [1] is 5.17%; in [2], 1.24%; in experiment [3], 4.02%; in experiment [4], 0.86%; in experiment [5] it was -0.38%; in [6], 2.18%. Moreover, the inhibition in [7] was 2.38%; in experiment [8] it was -3.93%; in experiment [9], 4.44%; in experiment [10], -9.85%; in experiment [11], -6.61%; in experiment [12], 2.58%. Moreover, the inhibition stood at 4.56% in [13]; 4.83% in experiment [14]; 13.6% in experiment [15]; 0.84% in experiment [16]; 10.2% in experiment [17]; 3.66% in [18]. The inhibition in [19] worked out at 9.15%; in [20], 1.45%.

For `CC(=O)NCc1cccc(C#Cc2cncnc2Nc2ccc(OCc3cccc(F)c3)c(Cl)c2)c1`, the inhibition in experiment [1] is 2.49%; in experiment [2], 4.19%; in experiment [3], 4.46%; in experiment [4] it was -0.34%; in experiment [5] it was -0.13%; in experiment [6], -0.22%. For the same compound, the inhibition was 0.22% in [7]; 2.64% in experiment [8]; -5.66% in [9]; 3.99% in experiment [10]; -2.72% in experiment [11]; -0.06% in [12]. The inhibition in [13] is 1.65%; in [14], 2.49%; in experiment [15] it was -0.68%; in experiment [16], 1.1%; in [17], -0.38%; in experiment [18], 2.02%. The inhibition in experiment [19] was -0.7%; in experiment [20] it was 2%.
